In PubChem BioAssay (NCI):
Values joined by “and” are separate entries in the source; they are usually repeats but may differ in a detail not shown here. Equal values may be shown once. The panel holds about 83,000 compounds, 20% with a hit somewhere; the sample as a whole holds those more often.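 Note: values are percent growth. 100 is the growth of untreated cells, values between 100 and 0 indicate rising inhibition; between -100 and 0 indicates cell death.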 Active and inactive are the calls of the source. The calls were made as follows: active = growth percent below 10; inactive = the rest.

How the values were obtained:
Experiment in all cases: NCI-60 one-dose screen, 48 h (100 = growth as untreated, 0 = no growth, -100 = all killed)
Details in all cases: 10 µM unless noted
[1] = test system: NCI-H23 lung
[2] = test system: NCI-H226 lung
[3] = test system: NCI-H322M lung
[4] = test system: HOP-62 NSCLC
[5] = test system: NCI-H460 lung
[6] = test system: HOP-92 NSCLC
[7] = test system: NCI-H522 lung
[8] = test system: A549/ATCC NSCLC
[9] = test system: 786-0 renal
[10] = test system: COLO 205 colon
[11] = test system: DU-145 prostate
[12] = test system: K-562 leukemia
[13] = test system: MALME-3M melanoma
[14] = test system: MDA-MB-231 breast
[15] = test system: RXF 393 renal
[16] = test system: SF-268 CNS
[17] = test system: SF-295 CNS
[18] = test system: SF-539 CNS
[19] = test system: UACC-257 melanoma
[20] = test system: M14 melanoma

Measured: growth

CCC1CCC(=O)O1 (stereo not given)
inactive: [1] 110% and 111% | [2] 97.4% and 110% | [3] 102% and 104% | [4] 96.9% and 115% | [5] 103% and 110% | [6] 123% | [7] 85.1% and 105% | [8] 112% and 105% | [9] 98.1% and 107% | [10] 104% and 125% | [11] 112% and 116% | [12] 110% and 119% | [13] 98.2% and 116% | [14] 106% and 112% | [15] 101% and 124% | [16] 106% and 110% | [17] 119% | [18] 98.7% and 106% | [19] 105% | [20] 107% and 114%

N#CC(C#N)=Cc1cccc(F)c1
inactive: [1] 102% | [2] 103% | [3] 104% | [4] 95.2% | [5] 105% | [6] 130% | [7] 99.4% | [8] 100% | [9] 103% | [10] 115% | [11] 105% | [12] 96.8% | [13] 110% | [14] 109% | [15] 110% | [16] 99.7% | [17] 105% | [18] 105% | [19] 107% | [20] 107%

CSc1cc(/C=C(\C)[C@@H]2C[C@@H]3O[C@]3(C)CCC[C@H](C)[C@H](O)[C@@H](C)C(=O)C(C)(C)[C@@H](O)CC(=O)O2)n(CCNC(=O)OC(C)(C)C)n1
inactive: [1] 61.4% | [2] 82.7% | [3] 77.2% | [4] 68.7% | [5] 29.6% | [6] 70.3% | [7] 63.1% | [8] 55.2% | [9] 66.6% | [10] 30.5% | [11] 58% | [12] 36.4% | [13] 78.7% | [14] 63.8% | [15] 63.6% | [16] 70.6% | [17] 73.5% | [18] 54% | [19] 91.9% | [20] 56.7%

N[C@@H](CCC(=O)CCl)C(=O)O
inactive: [1] 97.3% [20 µM] | [2] 104% [20 µM] | [3] 98.1% [20 µM] | [4] 95.9% [20 µM] | [5] 106% [20 µM] | [6] 84.6% [20 µM] | [7] 77.1% [20 µM] | [8] 102% [20 µM] | [9] 101% [20 µM] | [10] 106% [20 µM] | [11] 105% [20 µM] | [12] 82.9% [20 µM] | [13] 92.5% [20 µM] | [14] 92.2% [20 µM] | [15] 112% [20 µM] | [16] 98.4% [20 µM] | [17] 98.9% [20 µM] | [18] 104% [20 µM] | [19] 99.9% [20 µM] | [20] 95.9% [20 µM]

N#CCN(CC#N)[N+](=O)[O-]
inactive: [1] 109% | [2] 97.9% | [3] 110% | [4] 102% | [5] 104% | [6] 84.9% | [7] 94.4% | [8] 106% | [9] 103% | [10] 110% | [11] 107% | [12] 105% | [13] 111% | [14] 103% | [15] 106% | [16] 102% | [17] 110% | [18] 102% | [19] 113% | [20] 97%

Cc1cc[c-]cc1.Fc1c[c-]c(-c2ccccn2)c(F)c1.[Pt+2].c1ccc([PH+](c2ccccc2)c2ccccn2)cc1
active: [13] -2.32%
inactive: [1] 70% | [2] 58.1% | [3] 83.6% | [4] 90.6% | [5] 61.5% | [6] 56.3% | [7] 64.4% | [8] 41.8% | [9] 63.5% | [10] 32.9% | [11] 59.1% | [12] 23.9% | [14] 67.8% | [15] 32.6% | [16] 62.1% | [17] 72% | [18] 72.3% | [19] 87.2% | [20] 62.1%

C[C@]12CCc3nc(-c4ccc(O)c(O)c4)sc3C1=CC[C@@H]1[C@@H]2CC[C@]2(C)C(=O)CC[C@@H]12
active: [7] 8.61%
inactive: [1] 69% | [2] 65% | [3] 80% | [4] 80.8% | [5] 93.8% | [6] 56.3% | [8] 61.2% | [9] 75.3% | [10] 55.4% | [11] 75.3% | [12] 56% | [13] 62.9% | [14] 56% | [15] 91.2% | [16] 81.5% | [17] 104% | [18] 56.4% | [19] 91.4% | [20] 63.1%

C[C@]12CCc3sc(Nc4ccc(O)cc4)nc3C1=CC[C@@H]1[C@@H]2CC[C@]2(C)C(=O)CC[C@@H]12
inactive: [1] 70.2% | [2] 103% | [3] 93.4% | [4] 92.7% | [5] 65.6% | [6] 126% | [8] 79.3% | [10] 38.5% | [11] 10.4% | [12] 10.8% | [13] 29.7% | [14] 35.3% | [16] 58.3% | [17] 52.5% | [19] 73.4% | [20] 58.1%
active: [7] -55.2% | [9] -3.03% | [15] -16.2% | [18] -3.84%

C=CC[PH+](c1ccccc1)c1ccccc1.C=CC[PH+](c1ccccc1)c1ccccc1.[Pt+2].[S-]c1ncccn1.[S-]c1ncccn1
inactive: [1] 36.6% | [3] 85.1% | [4] 90.3% | [5] 91.6% | [8] 71.4% | [9] 19.6% | [11] 35.5% | [16] 87.4% | [17] 84.2% | [18] 60.2% | [19] 66.7%
active: [2] 3.04% | [6] -7.37% | [7] -46.1% | [10] -11.5% | [12] 5% | [13] -10.8% | [14] 7.07% | [15] -77.6% | [20] 1.19%

CCCCn1c(=O)c(C(=O)NCc2ccccc2Cl)c(O)c2ccccc21
inactive: [1] 54.1% | [2] 63% | [3] 75.2% | [4] 76.9% | [5] 67.6% | [6] 66.9% | [7] 73.4% | [8] 58% | [9] 52.2% | [10] 92.8% | [11] 84.6% | [12] 42.3% | [13] 98% | [14] 88.7% | [15] 87.7% | [16] 80.8% | [17] 51.8% | [18] 97.4% | [19] 80.9% | [20] 59.4%

Cc1cc(N(CCCl)CCCl)ccc1C=Nc1ccc(-c2csc(-c3ccccc3)n2)cc1
inactive: [1] 66.6% | [2] 58.5% | [3] 117% | [4] 79.3% | [5] 33.1% | [6] 59.4% | [7] 102% | [8] 67.2% | [9] 59.2% | [10] 88.9% | [11] 68.3% | [12] 80.4% | [13] 115% | [14] 90.3% | [15] 90.1% | [16] 66.7% | [17] 66.2% | [18] 74.4% | [19] 86.5% | [20] 92.6%

Oc1ccc(O)c(Cl)c1
active: [7] -92.2% and -1.35%
inactive: [1] 96.2% and 88.3% | [2] 94.5% and 98.5% | [3] 109% and 98.2% | [4] 109% | [5] 99.7% and 102% | [6] 87.6% and 102% | [8] 92.5% and 111% | [9] 108% and 112% | [10] 109% and 99.8% | [11] 103% | [12] 89.1% and 94.8% | [13] 106% and 103% | [14] 67.3% and 101% | [15] 93% and 113% | [16] 96% and 100% | [17] 103% and 118% | [18] 84.4% and 102% | [19] 88.1% and 102% | [20] 95.7% and 104%

Oc1cc(Cl)ccc1Oc1ccc(Cl)cc1Cl
inactive: [2] 99.7% | [3] 97.6% | [4] 20.5% | [8] 37.5% | [9] 86.4% | [10] 105% | [11] 14.5% | [12] 11% | [16] 21.5% | [18] 14.7% | [19] 21.4% | [20] 22.1%
active: [1] 7.13% | [5] 3.2% | [6] -11.4% | [7] -4.34% | [13] 5.91% | [14] 8.82% | [15] -9.98% | [17] 7.37%
